# Screening data (PubChem BioAssay)
# Sampled rows, rich in hits. Any-hit rate of the full collection: about 7.4%.
# ELG1 genotoxic: genotoxicity induction in ELG1-luciferase HEK293T cells. HEK293T ELG1-luciferase reporter, luminescence, 16 h. Potency, µM (top dose mostly 46 µM), inactives show at the highest dose activity change, positive = activation, most hits filed as activators. 330,000 tested, 1.3% active. AID 504466; note: % of control where 0% means no effect; nearly all actives have a fitted effect of over 60% in size
#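 16 hr compound incubation (37 °C, 5% CO2) of HEK293T cells carrying luciferase-tagged ELG1; luciferase then measured by ONE-Glo luminescence after 30 min at RT.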
# Rab9 prom act: activators of Rab9 promoter; Huh7 Rab9 promoter-luciferase reporter, luminescence, 24 h; Potency, µM (titrated, usually from 9.22 µM), for inactives: at the highest dose activation, negative = inhibition, usual class: activators; 320,000 tested, 2.8% active; note: % of control where 0% means no effect; nearly all actives have a fitted effect of over 60% in size
#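 Steps: seed 1500 Huh7 Rab9-luc cells per well, rest 2 h at 37 °C; add compound in DMSO; incubate 24 h; add luciferase reagent, 10 min ambient; read luminescence.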
# Luc counter: Kinase-Glo luciferase inhibition (counter-screen); Q27757; Kinase-Glo luciferase, ATP luminescence, 8 min; Potency, µM (series often up to 38.3 µM), inactives show at the top dose activity change, negative = inhibition, actives largely listed as inhibitors; 200,000 tested, 0.28% active; AID 1379; note: % is set by controls: 0 for no effect and ±100 for the full control effect; nearly all actives have a fitted effect of over 60% in size
#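 Substrate mix (final 50 mM imidazole pH 7.2, 50 mM KCl, 7 mM MgCl2, 10 uM ATP, 0.01% Tween 20, 0.05% BSA) plus pin-tool compound, then Kinase-Glo detection mix; 8 min ambient, luminescence read.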
# FLuc modulator: counter-screen for miR-21 project: firefly luciferase inhibitors or activators | P08659 | purified FLuc, Km substrates, luminescence inhibition | Potency, µM (titrated, usually from 57.5 µM), for the others: at the highest dose activity change, negative = inhibition, most hits filed as inhibitors | 360,000 tested, 6.9% active | AID 588342;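 note: plate controls were vehicle for no effect and reference inhibitor for full effect; nearly all actives have a fitted effect of over 55% in size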
# Target sequence (P08659 whole entry, looked up): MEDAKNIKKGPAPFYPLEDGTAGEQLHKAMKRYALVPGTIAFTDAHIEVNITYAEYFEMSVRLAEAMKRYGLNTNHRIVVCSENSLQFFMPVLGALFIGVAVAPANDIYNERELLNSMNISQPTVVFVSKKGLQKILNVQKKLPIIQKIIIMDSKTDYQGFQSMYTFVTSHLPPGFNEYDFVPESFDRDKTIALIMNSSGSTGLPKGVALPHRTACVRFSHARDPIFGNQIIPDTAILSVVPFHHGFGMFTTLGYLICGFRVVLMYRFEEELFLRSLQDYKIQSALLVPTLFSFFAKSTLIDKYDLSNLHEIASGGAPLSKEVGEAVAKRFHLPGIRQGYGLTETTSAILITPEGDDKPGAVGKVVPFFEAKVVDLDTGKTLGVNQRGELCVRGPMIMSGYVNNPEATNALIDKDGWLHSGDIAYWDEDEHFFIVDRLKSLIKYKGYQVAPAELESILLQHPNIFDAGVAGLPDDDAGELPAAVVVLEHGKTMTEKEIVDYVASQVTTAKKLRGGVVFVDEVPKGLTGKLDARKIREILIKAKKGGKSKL
#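 Biochemical qHTS of compounds, final roughly 60 µM downward over six points, against 10 nM purified firefly luciferase using Km concentrations of substrates (10 uM D-luciferin, 10 uM ATP) in Tris acetate pH 7.5 buffer; luminescence output.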
# SMN2 splice up: increases expression of the SMN2 splice variant; HEK293 SMN2-luciferase splicing reporter, luminescence, 30-36 h; Potency, µM (highest dose often 46.1 µM), for inactives: at the highest dose activity change, positive = activation, actives largely listed as activators; 210,000 tested, 2.8% active; AID 1458; note: % of control where 0% means no effect; nearly all actives have a fitted effect of over 55% in size
#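 qHTS luciferase splicing reporter: luminescence rises when SMN2 exon 7 is included in transfected HEK293 cells. Compound exposure lasted 30-36 h at 37C, with 4.5 mM final sodium butyrate as control, followed by a ONE-Glo read.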
# NPC1 promoter act: NPC1 promoter activation | Huh7 NPC1 promoter luciferase reporter, 24 h | Potency, µM (doses to about 9.22 µM), without a hit: top-dose activation, usual class: activators | 320,000 tested, 2.4% active | AID 485313; note: % of control where 0% means no effect; nearly all actives have a fitted effect of over 60% in size
#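 Stable NPC1-promoter luciferase Huh7 line; cpd (DMSO) 24 h, 37 °C, 5% CO2; Amplite luciferase reagent 10 min RT; luminescence readout. qHTS format.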
# The depositor's hits bear a star; u = inconclusive; x = no result shown; [ ] = remark or other dose. Calls come from the whole dose curve; as a rule, active = well fitted curve in the direction sought with a large enough effect; inconclusive = small, poorly fitted or top-dose-only effect, or another doubt; inactive = no such curve, though single readings can be large; an effect the other way counts as inactive or inconclusive. Potency is the fitted concentration of half-maximal effect.
SMILES,ELG1 genotoxic,Rab9 prom act,Luc counter,FLuc modulator,SMN2 splice up,NPC1 promoter act
COCC(=O)/C=C1\Sc2ccccc2N1C,16%,0%,4%,-8%,16%,1%
Cn1cnnc1SCC(=O)Nc1ccc2nc(SCc3ccccc3)sc2c1,u,u,2%,11µM*,-9%,3.5µM*
COc1ccc(-c2csc(Nc3ccccc3)n2)cc1,2.1µM*,1µM*,-4%,3µM*,4µM*,2.2µM*
CCOC(=O)CC(=O)Nc1nc2ccccc2s1,u,4%,-3%,-16%,3%,1%
Cc1sc(NC(=S)NC(=O)c2ccc(C(C)(C)C)cc2)c(C#N)c1C,0%,-2%,-4%,-11%,u,-4%
CCCC(C)NC(=O)c1ccc(-c2ccccc2)cc1 (stereo not given),u,1.8µM*,x,u,x,u
CCCCCCCCNC(=O)/C(C#N)=C/c1ccc2c(c1)OCCO2,1%,-7%,2%,-1%,-29%,-1%
Cc1cc(=O)[nH]c2nnc(-c3ccc(Cl)cc3)n12,u,u,x,3.4µM*,x,2.8µM*
C[C@H](CCC(=O)NN)[C@@H]1CC[C@@H]2[C@H]3CC[C@H]4C[C@@H](O)CC[C@@]4(C)[C@@H]3CC[C@]21C,x,x,-3%[7.66 µM],x,-3%[9.22 µM],x
COC(=O)c1ccc(OCC(=O)c2ccccc2)cc1,u,3.2µM*,-12%,7.6µM*,13µM*,3.2µM*
NC(=O)C1CCN(c2nc(-c3ccc4c(c3)OCCO4)cs2)CC1,2%,2.8µM*,x,4.8µM*,x,1.4µM*
CCN1C(=NCCCCO)N[C@@H](c2ccccc2)C(C(=O)OC)=C1C,x,3%,x,4%,x,-1%
Cc1cccc(C(=O)NC2(C(F)(F)F)N=C(c3ccccc3)N(C3CCCCC3)C2=O)c1 (stereo not given),x,x,x,1%,0%,x
CCCCOc1ccc(-c2csc(N)n2)cc1[N+](=O)[O-],u,2.8µM*,-1%,3.8µM*,13µM*,2.5µM*
CC(C)c1nnc(NC(=O)Cc2cccs2)s1,4%,1%,-4%,2%,-12%,-1%
CC(C)c1cccc2c([Si](C)(C)C)c3c(nc12)-c1cccc(=O)n1C3,x,x,-1%,x,-5%,x
O=C(O)COc1ccc(/C=C/C(=O)c2ccc3ccccc3c2)cc1,8%,14%,x,0.95µM*,x,3%
COc1ccc(/C(C)=N/Nc2ccccc2Cl)c(O)c1,u,0%,x,11µM*,x,0%
CCC(Oc1ccccc1)C(=O)Nc1ccc(OCc2cc(=O)n3ccc(C)cc3n2)cc1 (stereo not given),x,x,x,-15%,x,x
CCOC(=O)N/N=C/c1ccccc1OCc1ccc(Cl)cc1,2%,-5%,-1%,15µM*,27%,-2%
CCOC(=O)c1ccc(N/C=C2\CCCCC2=O)cc1,2.3µM*,2.5µM*,-3%,2.7µM*,u,4µM*
Cc1ccc(S(=O)(=O)N2CCCc3cc(NC(=O)c4ccc(C(F)(F)F)cc4)ccc32)cc1,x,x,x,-8%,x,x
c1ccc(Cn2c(-c3ccco3)nc3nc4ccccc4nc32)cc1,u,3.2µM*,u,2.7µM*,16µM*,3.5µM*
COc1ccccc1Nc1sc(C(=O)c2ccc(C)cc2C)c(N)c1S(=O)(=O)c1ccccc1,x,x,x,1%,x,x
CCOc1ccc2nc(C)cc(Nc3ccccc3OCC)c2c1,x,x,x,0%,-77%,x
SMILES,ELG1 genotoxic,Rab9 prom act,Luc counter,FLuc modulator,SMN2 splice up,NPC1 promoter act
Cc1cccc(NC(=S)NCCc2ccccc2)c1C,-5%,3%,x,0%,x,1%
CC1CC(C)CN(C(=O)Nc2ccc(Br)cc2)C1 (stereo not given),0%,10%,1%,u,11%,-1%
COc1cc(/C=C2\SC(=S)N(Nc3ccccc3)C2=O)ccc1O,u,20%,-10%,5.4µM*,4%[1.84 µM],-3%
Cc1ccc2nc(CSc3nc(C)ccc3C#N)[nH]c2c1,11%,0.56µM*,-18%,0.54µM*,2.5µM*,u
Oc1ccc(/C=N/Nc2ccc(C(F)(F)F)cn2)c(O)c1,u,12%,x,12µM*,x,-21%
Cc1cc(-n2c(C)cc(C(=O)COc3ccc4ccc(=O)oc4c3)c2C)no1,-2%,7%,-4%,17µM*,-15%,-1%
CC(=O)c1c(C)[nH]c(C(=O)Nc2cccc(C)n2)c1C,1.6µM*,0.45µM*,x,8.5µM*,x,0.35µM*
Cc1ccc(-c2cc(C(=O)N(Cc3ccccc3)Cc3ccco3)no2)cc1F,x,x,x,0%,x,x
COc1ccc(NC(=O)CSc2nc(-c3ccc(OC)cc3)[nH]c2-c2ccc(OC)cc2)cc1,x,x,x,1%,-5%,x
COc1cc(Cl)ccc1OCc1cc(C(=O)N(C)CCc2cnn(C)c2)no1,7%[9.26 µM],u,x,12µM*,x,u
CC(=O)N1CCN(C(=O)c2cc3ccccc3o2)CC1,7%,-2%,x,1%,x,-3%
Cc1cccc(NC(=O)COc2ccccc2)c1,u,13%,2%,3%[2.3 µM],17%,2%
COc1ccc(-n2c(CCC(=O)O)ccc2-c2ccccc2)c(OC)c1,x,x,x,u,3%,x
Cc1ccc(NC(=O)c2sc3nc(CCl)[nH]c(=O)c3c2C)c(C)c1,u,u,1%,9.5µM*,u,22%
COc1ccc(-c2ccc(NC(=O)c3ccco3)cc2)nn1,u,0.1µM*,x,1.2µM*,x,u
Cc1nc2oc3ccc(F)cc3c(=O)c2cc1C(=O)O,6%,-7%,x,u,x,-1%
O=C1CCCC/C1=C\Nc1ccccc1C(=O)O,3%,2%,0%,-14%,-6%,-3%
Cc1cccc(-n2c(C)cc(/C=C3/C(=N)N4C(c5ccccc5)=CSC4=NC3=O)c2C)c1,-3%,0%,0%,-13%,-21%,0%
CCc1ccc(CNc2nc3nc(C)c(Cc4ccccc4)c(=O)n3[nH]2)cc1,x,x,x,-14%,8%,x
O=C(CCCN1CCOCC1)c1ccc2c(c1)OCCO2,u,2µM*,4%,13µM*,u,u
COc1cccc(/C=N/NC(=O)CNC(=O)CCc2ccccc2)c1O,u,-13%,x,9.5µM*,x,-8%
N[C@](CC1c2ccccc2Oc2ccccc21)(C(=O)O)[C@H]1C[C@@H]1C(=O)O,x,x,x,x,13%,x
Cc1ccc2nc(NC(=O)CN3C(=O)C4CC=CCC4C3=O)sc2c1 (stereo not given),1%,1%,-1%,11µM*,13%,-5%
O=C(CSc1nnc(NC(=O)c2ccco2)s1)Nc1ccc(F)cc1,4%,19%,1%,15µM*,26%,11%
O=C(COC(=O)c1cncc(Br)c1)Nc1ccc2c(c1)OCO2,-3%,9%,1%,1%,16%,-15%
CCC(=O)Nc1cccc(NC(=S)NC(=O)c2ccccc2Cl)c1,-1%,3.5µM*,-1%,u,-5%,u
COc1ccc(CN=C2NN=C(c3ccc(Cl)cc3)CS2)cc1,u,3.5µM*,0%,7.6µM*,20µM*,3.5µM*
